PubChem BioAssay (NCI)
Values joined by “and” are separate entries in the source; they are usually repeats but may differ in a detail not shown here. Identical values can stand only once. About 83,000 compounds went through this panel and 20% of them were active in at least one assay; those are over-represented in the sample as a whole.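 Step 1: grow cells in 96-well plates. Step 2: add test compound at a single concentration. Step 3: incubate 48 h. Step 4: record percent growth.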 Active and inactive are the calls of the source. The calls were made as follows: active = growth percent below 10; inactive = the rest.

system: MCF7 breast; test: NCI-60 one-dose screen, 48 h (100 = growth as untreated, 0 = no growth, -100 = all killed); conditions: 10 µM unless noted

SMILES	growth
CC(C)/C(Cl)=N/OC(=O)Nc1cccc(C(F)(F)F)c1	-79.5% [100 µM] (active) and -84.4% [100 µM] (active)
Cc1ccc(OCC2OC(n3cnc4nc(N)nc(Cl)c43)CC2Oc2ccc(C)cc2)cc1 (centres undefined)	45.4% [100 µM] (inactive) and -87.9% [100 µM] (active)
COc1cc2oc3c(c(=O)c2c(O)c1/C=C/C(C)C)CCC(C)(C)Oc1cc(O)ccc1-3	-61% [100 µM] (active) and -100% [100 µM] (active)
CSc1nc(Br)nc2ncn(C3CC(Oc4ccc(C)cc4)C(COc4ccc(C)cc4)O3)c12 (centres undefined)	64.8% [100 µM] (inactive) and -36.2% [100 µM] (active)
Cc1ccc(NC(=O)/C(Cc2cc(=O)oc3cc(O)ccc23)=N\NC(C)(C)C)cc1C	117% [100 µM] (inactive) and 97.1% [100 µM] (inactive)
N#Cc1nc(C(F)(F)F)oc1N	66.3% [100 µM] (inactive) and 98.4% [100 µM] (inactive)
COc1c(O)ccc(C2=Cc3ccc(O)cc3OC2)c1OC	-13.9% [100 µM] (active) and -13.3% [100 µM] (active)
NC(N)=Nc1ccc(CC(N)C(=O)O)cc1 (centres undefined)	93.7% [12.5 µM] (inactive) and 76.9% [12.5 µM] (inactive)
Cc1ccc(OC2CC(n3cnc4ncnc(Cl)c43)OC2Oc2ccc(C)cc2)cc1 (centres undefined)	8.44% [100 µM] (active) and -95.4% [100 µM] (active)
COc1cc2c(cc1C1COc3cc4occc4cc3C1=O)OCO2 (centres undefined)	65.2% [100 µM] (inactive) and 62.9% [100 µM] (inactive)
CC1=CC(=O)c2ccc(C)cc2C1=O	-70.7% [100 µM] (active) and -100% [100 µM] (active)
COC(=O)c1cnn2c1n[n+]([O-])c1ccccc12	68.2% [100 µM] (inactive) and 11.8% [100 µM] (inactive)
Cc1ccc(/C=N/Nc2nc3ccccc3s2)s1	2.03% [100 µM] (active) and 4.5% [100 µM] (active)
C=C(CCC(C(=O)O)C1CCC2(C)C3=C(CCC12C)C1(C)CCC(O)C(C)(C)C1CC3)C(C)C (centres undefined)	-52.5% [100 µM] (active) and -56.2% [100 µM] (active)
CC1=C2NCN(C)N=C2C(C#N)(C#N)C1(C#N)C#N	-60.6% [100 µM] (active) and -73.1% [100 µM] (active)
CC(=O)c1ccc(NC(=O)/C(CC(=O)/C=C/c2ccccc2)=N/NC(N)=S)cc1	52.9% [100 µM] (inactive) and 4.14% [100 µM] (active)
COC(=O)C(=O)C(C(=O)C(=O)Nc1ccccc1OC)c1nc2ccc([N+](=O)[O-])cc2[nH]c1=O (centres undefined)	43% [100 µM] (inactive) and 41.8% [100 µM] (inactive)
Clc1ccc(C2C3COc4ccccc4C3=NN2c2ccccc2)cc1 (centres undefined)	12.9% [100 µM] (inactive) and -27.8% [100 µM] (active)
Cc1ccc(OCC2OC(n3cnc4nc(Cl)nc(Cl)c43)CC2Oc2ccc(C)cc2)cc1 (centres undefined)	0.206% [100 µM] (active) and -99.2% [100 µM] (active)
Cn1c2c(c3ccccc3c1=O)C(=O)c1ccccc1-2	26.8% [100 µM] (inactive) and 7.69% [100 µM] (active)

SMILES	growth
COc1ccc(C)cc1NC(=S)C#N	77.9% [100 µM] (inactive) and 4.98% [100 µM] (active)
COC(=O)C(/C(=N/NC(N)=O)C(=O)Nc1ccc(C)cc1)c1nc2ccc([N+](=O)[O-])cc2[nH]c1=O (centres undefined)	68.7% [100 µM] (inactive) and 41.2% [100 µM] (inactive)
C[C@@H]1C[C@](O)([C@@H](C)Cl)C(=O)O[C@@H]2CCN3CC=C(COC(=O)[C@]1(C)O)[C@H]23	82.2% [100 µM] (inactive) and 71.5% [100 µM] (inactive)
O=C1NC(N/N=C\c2ccccc2)=N/C1=C/c1ccc(Cl)cc1	-66.3% [100 µM] (active) and 14% [100 µM] (inactive)
COc1ccc(/C=c2\[nH]c3nc(=O)c(N4CCOCC4)c(N)n3c2=O)cc1	56.5% [100 µM] (inactive) and 43.7% [100 µM] (inactive)
COc1ccc2nc(N/N=C/c3ccc(C)s3)cc(C)c2c1	-92.2% [100 µM] (active) and -100% [100 µM] (active)
CNC(=S)/C(=N\Nc1nc[nH]c1C(N)=O)C(N)=S	10.6% [100 µM] (inactive) and 4.26% [100 µM] (active)
COC(=O)C(=O)C(C(=O)C(=O)Nc1ccccc1C(C)=O)c1nc2ccc(C(=O)c3ccccc3)cc2[nH]c1=O (centres undefined)	25.6% [100 µM] (inactive) and 2.25% [100 µM] (active)
C/C(O)=C/c1nc2sc(C)c(C)c2c(=O)s1	10.6% [100 µM] (inactive) and 6.54% [100 µM] (active)
Cc1ccc(OCC2OC(n3cnc4c(Cl)nc(Cl)nc43)CC2Oc2ccc(C)cc2)cc1 (centres undefined)	-91.5% [100 µM] (active) and -93.1% [100 µM] (active)
O=C1c2ccccc2-c2c1c1ccccc1c(=O)n2-c1cccnc1	21.1% [100 µM] (inactive) and 3.24% [100 µM] (active)
COc1ccc2c(=O)c(-c3cc4c(cc3OC)OCO4)coc2c1	74% [100 µM] (inactive) and 47.3% [100 µM] (inactive)
CCO/C=N\C1=C(C#N)SC2=N/C(=C\c3ccc(OC)cc3)C(=O)N21	59.2% [100 µM] (inactive) and 48.6% [100 µM] (inactive)
C[N+](C)(CCNC(=O)c1cccc2cc3ccccc3nc12)Cc1ccc([N+](=O)[O-])s1	37.1% [25 µM] (inactive) and 55.9% [25 µM] (inactive)
Cc1ccc(NC2=N/C(=C/c3ccccc3)C(Cl)=N2)cc1	71.3% [100 µM] (inactive) and 75.4% [100 µM] (inactive)
NC(Cc1ccc(S(=O)(=O)O)cc1)C(=O)NC(Cc1ccc(S(=O)(=O)O)cc1)C(=O)NC(Cc1ccc(S(=O)(=O)O)cc1)C(=O)NC(Cc1ccc(S(=O)(=O)O)cc1)C(=O)O (centres undefined)	87.7% [100 µM] (inactive) and 83.5% [100 µM] (inactive)
CCCCCC(O)(CCCCC)CCCCCCCCC1=C(O)c2ccccc2C(=O)C1=O	-37.7% [100 µM] (active) and -36.7% [100 µM] (active)
CCC(C)C1(O)OC2CC3(C)OC(=CC3=O)/C(C)=C\C3OC(=O)C1(C)C32 (centres undefined)	-50% [100 µM] (active) and -100% [100 µM] (active)
CNC(=S)c1nnsc1N	19% [100 µM] (inactive) and 0.417% [100 µM] (active)
